Measured values taken from ChEMBL document CHEMBL3988442, “University of Dundee, Small-Polar-MMV Screening Library” (2021).

How the values were obtained:
[1] = target: T1, Aspartate--tRNA(Asp/Asn) ligase (Mycobacterium tuberculosis (strain ATCC 25618 / H37Rv)) (UniProt P9WFW3); assay: Assay for Asp RNA synthetase-1 from Mycobacterium tuberculosis; type: functional; design: scale not given: direction of the effect not stated beside the values; details: 30 µM; note: in the data most compounds retested in dose-response had high values
T1 sequence (whole entry): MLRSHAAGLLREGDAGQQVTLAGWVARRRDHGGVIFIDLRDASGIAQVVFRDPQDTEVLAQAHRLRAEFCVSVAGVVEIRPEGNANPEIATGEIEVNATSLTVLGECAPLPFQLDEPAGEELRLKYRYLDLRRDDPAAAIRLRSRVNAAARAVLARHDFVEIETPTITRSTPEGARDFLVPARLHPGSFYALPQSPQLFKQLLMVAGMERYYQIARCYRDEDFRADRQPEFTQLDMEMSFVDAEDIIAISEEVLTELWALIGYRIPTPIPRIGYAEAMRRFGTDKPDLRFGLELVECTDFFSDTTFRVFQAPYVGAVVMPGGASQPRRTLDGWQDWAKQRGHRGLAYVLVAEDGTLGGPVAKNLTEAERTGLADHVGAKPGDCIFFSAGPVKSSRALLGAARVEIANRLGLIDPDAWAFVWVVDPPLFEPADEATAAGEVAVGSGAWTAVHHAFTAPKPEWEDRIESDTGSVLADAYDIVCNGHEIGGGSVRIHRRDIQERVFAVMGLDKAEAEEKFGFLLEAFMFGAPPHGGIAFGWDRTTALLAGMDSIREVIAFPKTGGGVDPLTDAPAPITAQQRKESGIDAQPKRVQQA

[2] = target: Shiga toxin 2 (Escherichia coli O157:H7) (UniProt P09385+P09386); assay: E. coli 0.157:H7 Shiga Toxin SOP - stx2 screening assay; type: functional; design: scale not given: direction of the effect not stated beside the values; details: 30 µM

SMILES	Percent Effect [1] [%]	Percent Effect [2] [%]
CCC(OC)C(=O)N1CCc2nc(NC)nc(C(=O)N3CCCC3)c2C1 (stereo unspecified)	1.34	-1.38
CC(C)CN1C[C@H]2CCN(Cc3cccnc3)CC[C@H]2S1(=O)=O	-4.32	4.22
CC(=O)c1cc(CC(=O)NCc2ccc(CN(C)C)cc2)cs1	1.66	-38.2
c1ccc(-c2cnc(CN3CCn4c(nnc4C4CC4)C3)o2)cc1	0.278	23.8
Cc1occc1C(=O)N1CCC[C@]2(C[C@@H](OCc3ccncc3)CO2)C1	6.93	-29.1
CC(C)c1cc(NC(=O)c2ccc(NC3CC3)nc2)[nH]n1	-1.67	-52
Cc1cnc(CN(C)C2CCN(CCc3ccccn3)CC2)cn1	4.34	10.4
c1ncn(CC2CCCN2Cc2cn3ccsc3n2)n1 (stereo unspecified)	-3.37	-3.31
CCn1nc2c(cc1=O)CN(CC(=O)Nc1nc(C)c(C)s1)CC2	3.7	-30.8
Cc1cc(C)n(CC2CCCN2Cc2c(C)noc2C)n1 (stereo unspecified)	-2.12	-12.7
CCCc1nc(CN2CCN(CC(O)c3ccccc3)CC2)no1 (stereo unspecified)	-4	-3.05
O=C(Nc1ccccn1)N(CCO)Cc1ccsc1	-3.79	31.7
COc1cc(CNC(=O)c2c(C)noc2C(C)C)ccn1	-1.27	-44
COCCN1CCC2(CC1)CC(COC)N(c1ncccn1)C2 (stereo unspecified)	0.446	-9.07
CCCc1c(C(=O)NC2CCCC2)nnn1-c1ccc(OC)cc1	-1.57	-4.2
Cc1ncsc1C(=O)NC1CCN(Cc2cccnc2)CC1	-7.07	-58.8
Cn1ccnc1CN(CCCO)C1CCCc2ccccc21 (stereo unspecified)	3.32	8.83
Cc1nn(CC(=O)N2CCC(Nc3cccnn3)CC2)c(C)c1Cl	-1.63	-23.6
